# Assay results taken from PubChem BioAssay (NCATS).
# A number with no mark means an inactive call. Records with an inconclusive call do not appear. Entries that show only a call come without a potency. Calls of active or inactive are those of the source. Unless noted, calls follow the shape of the dose curve; as a rule, active = well fitted activation curve with a large enough effect; inconclusive = small, poorly fitted or top-dose-only effect; inactive = flat fitted curve, though single readings scatter.
# Columns and labels:
# [1] = Confirmation and Secondary Assay for Modulators of Hemoglobin Beta Chain Splicing at IVS2 654 locus (AID 910);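 also: HeLa cells stably carrying EGFP split by mutant beta-globin IVS2-654 intron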;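 also: potency is read from the fitted curve at half-maximal effect; potency of activators that raise GFP signal by restoring correct splicing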
# Outline: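 HeLa cells stably expressing EGFP interrupted by β-globin IVS2-654 intron, seeded overnight in Opti-MEM/2% FCS, then treated 2 days at 37 °C. Restored splicing read as total peak GFP intensity per well by laser scanning cytometry (488 nm excitation, 500–520 nm emission); 500 nM antisense PNA as control.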
# [2] = Confirmation and Secondary Assay for Modulators of Hemoglobin Beta Chain Splicing at IVS2 705 locus (AID 930);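 also: GFP fluorescence per well restored by corrected splicing of the IVS2-705 intron in EGFP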; also: potency is read from the fitted curve at half-maximal effect;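 as to activation: HeLa cells stably expressing the EGFP-705 splicing reporter; series mostly up to about 46 µM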
# Outline: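 First, HeLa EGFP-705 cells are seeded at 500/well in Optimem with 2% FCS and left overnight. Next, compound or DMSO is added for 2 days. Finally wells are laser-scanned and total peak GFP intensity scored.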
# [3] = qHTS Assay for Identification of Small Molecule Agonists for Hypoxia Response Element Signaling Pathway (AID 914; active = well fitted activation curve with a large enough effect in the signal ratio, with a control signal flat, not every such curve was filed as active; the % refers to the signal ratio); settings: ME-180 (cervical carcinoma) HRE-bla reporter, beta-lactamase ratio, CoCl2, 17 h; hits give high values
# Outline: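 Positive modulation of EC50 CoCl2-induced hypoxia response element signaling is measured in ME-180 cells with a beta-lactamase reporter. Compounds are titrated, incubation runs 17 hours, and %Activity derives from the blue/green ratio.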
SMILES,Potency [1],Potency [2],activation [3]
CNS(=O)(=O)Cc1ccc2[nH]cc(CCN(C)C)c2c1,inactive,inactive,–
COc1ccc2c(c1)c(CC(=O)OCC(=O)O)c(C)n2C(=O)c1ccc(Cl)cc1,inactive,inactive,–
OC(Cn1cncn1)(Cn1cncn1)c1ccc(F)cc1F,inactive,inactive,–
NC(=O)N1c2ccccc2CC(=O)c2ccccc21,inactive,inactive,–
COC(=O)Nc1nc2ccc(Sc3ccccc3)cc2[nH]1,inactive,inactive,–
CN(CCOc1ccc(CC2SC(=O)NC2=O)cc1)c1ccccn1 (configuration not stated),inactive,inactive,–
O=S(=O)(O)CCS,inactive,inactive,–
S=P(N1CC1)(N1CC1)N1CC1,–,inactive,–
CCCCOc1ccc(CC(=O)NO)cc1,inactive,inactive,–
CN1CCCC(n2nc(Cc3ccc(Cl)cc3)c3ccccc3c2=O)CC1 (configuration not stated),inactive,inactive,–
O=C(O)c1cccnc1,inactive,inactive,–
Nc1nc(=S)c2[nH]cnc2[nH]1,31.6 µM (active),5.01 µM (active),–
CNNCc1ccc(C(=O)NC(C)C)cc1,–,–,9.99%
COc1cc(NS(=O)(=O)c2ccc(N)cc2)nc(OC)n1,inactive,inactive,–
COc1ccccc1OCC(O)COC(N)=O (configuration not stated),inactive,inactive,–
COc1cnc(NS(=O)(=O)c2ccc(N)cc2)nc1,inactive,inactive,5.32%
Oc1c(Cl)cc(Cl)c2cccnc12,inactive,inactive,–
Nc1ccc(S(=O)(=O)Nc2ccccn2)cc1,inactive,inactive,–
COc1ccc(C(=O)CC(=O)c2ccc(C(C)(C)C)cc2)cc1,inactive,inactive,–
